The source of these data is publication PMC8384837, “Expanding the binding specificity for RNA recognition by a PUF domain”.

Common to all, as to assay: yeast three-hybrid, YBZ-1, SC-Leu-His + 0.5 mM 3-AT, 4 days
What all share (conditions): tags: N-Gal4 AD-HA kept; label: inside an RPR1-promoter hybrid RNA with tandem MS2 sites; ssRNA

One assay addresses PUM1 PUF domain R1-MRR (Homo sapiens, UniProt Q14671 828-1176, S863M;Q867R). In a few lines:
(§1)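 A centromeric plasmid in strain YBZ-1 co-expressed Pumilio-1 PUF domain libraries, randomized at the three base-contacting residues of each repeat, with matching RNA elements; the strain carries a LexA–MS2 coat fusion and a HIS3 reporter. After four days on SC-Leu (input) or SC-Leu-His + 0.5 mM 3-AT (selection), the repeat regions were PCR-amplified and Illumina-sequenced. The interaction score is the log change in variant frequency from input to selection, using log2 and a pseudocount of 1 where absent.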

The next assay has as its target PUM1 PUF domain R1-RIE (Homo sapiens, UniProt Q14671 828-1176, S863R;R864I;Q867E). In a few lines: as §1
Another assay addresses PUM1 PUF domain R1-GIR (Homo sapiens, UniProt Q14671 828-1176, S863G;R864I;Q867R). In a few lines:
as §1

The target of the next assay is PUM1 PUF domain R1-RCS (Homo sapiens, UniProt Q14671 828-1176, S863R;R864C;Q867S). Summed up: as §1
Chain of PUM1 PUF domain R1-RCS (Q14671 828-1176 S863R/R864C/Q867S): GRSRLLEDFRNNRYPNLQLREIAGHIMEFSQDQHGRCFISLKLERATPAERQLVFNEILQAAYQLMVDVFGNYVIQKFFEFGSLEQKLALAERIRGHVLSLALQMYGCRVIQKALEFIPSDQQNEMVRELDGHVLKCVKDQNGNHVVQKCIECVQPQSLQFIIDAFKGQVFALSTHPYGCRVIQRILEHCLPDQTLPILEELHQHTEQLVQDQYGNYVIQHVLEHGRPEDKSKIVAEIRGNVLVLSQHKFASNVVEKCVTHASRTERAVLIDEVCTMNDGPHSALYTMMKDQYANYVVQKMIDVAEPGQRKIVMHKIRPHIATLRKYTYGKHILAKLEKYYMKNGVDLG
Another assay has as its target PUM1 PUF domain R4-GRS (Homo sapiens, UniProt Q14671 828-1176, N971G;H972R;Q975S). Summed up: as §1
The target of another assay is PUM1 PUF domain R4-TPG (Homo sapiens, UniProt Q14671 828-1176, N971T;H972P;Q975G). Summed up: as §1
Chain of PUM1 PUF domain R4-TPG (Q14671 828-1176 N971T/H972P/Q975G): as the sequence (Q14671 828-1176 S863R/R864C/Q867S) above, with R36S, C37R, S40Q, N144T, H145P, Q148G counted along it
The next assay has as its target PUM1 PUF domain R4-SPW (Homo sapiens, UniProt Q14671 828-1176, N971S;H972P;Q975W). In a few lines: as §1
A further assay concerns the target PUM1 PUF domain R5-WHS (Homo sapiens, UniProt Q14671 828-1176, C1007W;R1008H;Q1011S). In a few lines:
as §1

The target of a further assay is PUM1 PUF domain R5-TVD (Homo sapiens, UniProt Q14671 828-1176, C1007T;R1008V;Q1011D). Summed up: as §1
Another assay deals with PUM1 PUF domain R8-VWP (Homo sapiens, UniProt Q14671 828-1176, N1122V;Y1123W;Q1126P). In a few lines: as §1
The target of another assay is PUM1 PUF domain R3-PWW (Homo sapiens, UniProt Q14671 828-1176, C935P;R936W;Q939W). Summed up:
as §1

Another assay deals with PUM1 PUF domain R5-RKS (Homo sapiens, UniProt Q14671 828-1176, C1007R;R1008K;Q1011S). Summed up: as §1
In another assay the target is PUM1 PUF domain R5-FRR (Homo sapiens, UniProt Q14671 828-1176, C1007F;Q1011R). In a few lines: as §1
Chain of PUM1 PUF domain R5-FRR (Q14671 828-1176 C1007F/Q1011R): as the sequence (Q14671 828-1176 S863R/R864C/Q867S) above, with R36S, C37R, S40Q, C180F, Q184R counted along it
For another assay, the target named is PUM1 PUF domain R4-SFR (Homo sapiens, UniProt Q14671 828-1176, N971S;H972F;Q975R). In a few lines:
as §1

Another assay concerns the target PUM1 PUF domain R3-FFV (Homo sapiens, UniProt Q14671 828-1176, C935F;R936F;Q939V). Summed up:
as §1

Chain of PUM1 PUF domain R4-SPW (Q14671 828-1176 N971S/H972P/Q975W): as the sequence (Q14671 828-1176 S863R/R864C/Q867S) above, with R36S, C37R, S40Q, N144S, H145P, Q148W counted along it

As for “GGCUAGAACUAGUGGAUCCCCCGGCGCCCGGCGGCUCGAGCCCGGGUAAGUGUAAAUUGUCUGCAUGCCGCCGGGCGCCAUGCCUGCAGGUCGACUCUAGAAAACAUG”, the binding signal is 5.53 log2 enrichment (interaction score) with PUM1 PUF domain R1-MRR, 2.99 log2 enrichment (interaction score) with PUM1 PUF domain R1-RIE, 3.23 log2 enrichment (interaction score) in the assay with PUM1 PUF domain R1-GIR and 3.23 log2 enrichment (interaction score) with PUM1 PUF domain R1-RCS.
Regarding “GGCUAGAACUAGUGGAUCCCCCGGCGCCCGGCGGCUCGAGCCCGGGUAAGUGUAUAUAGUCUGCAUGCCGCCGGGCGCCAUGCCUGCAGGUCGACUCUAGAAAACAUG”, the binding signal in the assay with PUM1 PUF domain R4-GRS was 2.08 log2 enrichment (interaction score); with PUM1 PUF domain R4-TPG it was 4.15 log2 enrichment (interaction score); with PUM1 PUF domain R4-SPW, 2.59 log2 enrichment (interaction score).
In the case of “GGCUAGAACUAGUGGAUCCCCCGGCGCCCGGCGGCUCGAGCCCGGGUAAGUGUAAAUAGUCUGCAUGCCGCCGGGCGCCAUGCCUGCAGGUCGACUCUAGAAAACAUG”, the binding signal is 4.09 log2 enrichment (interaction score) with PUM1 PUF domain R4-GRS; 1.16 log2 enrichment (interaction score) with PUM1 PUF domain R5-WHS; 0.28 log2 enrichment (interaction score) with PUM1 PUF domain R5-TVD; 1.71 log2 enrichment (interaction score) with PUM1 PUF domain R8-VWP; 3.31 log2 enrichment (interaction score) in the assay with PUM1 PUF domain R4-TPG; 2.43 log2 enrichment (interaction score) with PUM1 PUF domain R3-PWW. Besides, the binding signal is 0.56 log2 enrichment (interaction score) with PUM1 PUF domain R5-RKS, 1.31 log2 enrichment (interaction score) with PUM1 PUF domain R5-FRR and 3.13 log2 enrichment (interaction score) with PUM1 PUF domain R4-SPW.
As to “GGCUAGAACUAGUGGAUCCCCCGGCGCCCGGCGGCUCGAGCCCGGGUAAGUGUCAAUAGUCUGCAUGCCGCCGGGCGCCAUGCCUGCAGGUCGACUCUAGAAAACAUG”, the results for the binding signal with PUM1 PUF domain R5-TVD, in the assay with PUM1 PUF domain R5-RKS and with PUM1 PUF domain R5-FRR were 3.26 log2 enrichment (interaction score), 3.2 log2 enrichment (interaction score) and 4.1 log2 enrichment (interaction score), respectively.
Turning to “GGCUAGAACUAGUGGAUCCCCCGGCGCCCGGCGGCUCGAGCCCGGGUAAGCGUAAAUAGUCUGCAUGCCGCCGGGCGCCAUGCCUGCAGGUCGACUCUAGAAAACAUG”, the binding signal with PUM1 PUF domain R8-VWP is 3.01 log2 enrichment (interaction score).
For “GGCUAGAACUAGUGGAUCCCCCGGCGCCCGGCGGCUCGAGCCCGGGUAAGUGUACAUAGUCUGCAUGCCGCCGGGCGCCAUGCCUGCAGGUCGACUCUAGAAAACAUG”, the binding signal was 4.24 log2 enrichment (interaction score) in the assay with PUM1 PUF domain R4-SFR, 3.87 log2 enrichment (interaction score) with PUM1 PUF domain R4-TPG and 0.34 log2 enrichment (interaction score) with PUM1 PUF domain R4-SPW.
“GGCUAGAACUAGUGGAUCCCCCGGCGCCCGGCGGCUCGAGCCCGGGUAAGUGUAAGUAGUCUGCAUGCCGCCGGGCGCCAUGCCUGCAGGUCGACUCUAGAAAACAUG”: the binding signal with PUM1 PUF domain R3-FFV was 6.72 log2 enrichment (interaction score).
